# In PubChem BioAssay AID485313 (National Center for Advancing Translational Sciences (NCATS), 2010):
# The campaign covered roughly 320,000 compounds. About 7,600 (2.4%) were called active. Where a call stands in place of a potency, no number is given. Not shown: some 3% with an inconclusive outcome. Calls come from the whole dose curve; as a rule, active = well fitted activation curve with a large enough effect; inconclusive = small, poorly fitted or top-dose-only effect; inactive = no such curve, though single readings can be large or run the other way. For the sample, actives were picked, then their nearest neighbours and some compounds at random.
# Test: qHTS Assay for NPC1 Promoter Activators; note: nearly all actives have a fitted effect of over 60% in size
# Settings: Huh7 NPC1 promoter luciferase reporter, 24 h; series mostly up to 9.22 µM
# In short: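 Luminescence read-out of NPC1 promoter-driven luciferase in stably transfected Huh7 cells; compounds delivered in DMSO and left 24 h at 37C, 5% CO2, qHTS titration format.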
# Potency is the fitted concentration of half-maximal effect.
row,Structure (SMILES),Potency
1,CCOC(=O)c1c(C)[nH]c(C(=O)OCC(=O)c2ccc(OC)cc2OC)c1C,inactive
2,COc1ccccc1-c1nn(Cc2ccccc2)cc1C(=O)N1CCN(c2ncccn2)CC1,inactive
3,COC(=O)CNS(=O)(=O)c1ccc(OC)cc1,inactive
4,N#CCCN(C(=O)COC(=O)C1CCN(c2ccc(C(F)(F)F)cn2)CC1)c1ccc(F)cc1,inactive
5,Cc1ccc(NC(=O)CCCNC(=O)c2ccc(Cl)cc2)cc1S(=O)(=O)N1CCCCC1,inactive
6,O=C(CSc1nnc(Nc2ccccc2)s1)Nc1cccnc1Cl,inactive
7,O=C(Nc1cccnc1)c1cccc(S(=O)(=O)N2CCCC2)c1,inactive
8,O=C(NCc1cccnc1)c1cn(-c2ccccc2)nc1-c1cccs1,inactive
9,CN(CC(=O)Nc1ccc(F)c(F)c1F)C(=O)Cn1cnc2c1c(=O)n(C)c(=O)n2C,inactive
10,COc1ccc(N=C(C)c2sc3ccccc3c2O)cc1,0.708 µM (active)
11,O=C(Nc1cccc2ccccc12)c1onc2c1CCCC2,inactive
12,Cc1ccc(CNC(=O)c2cc(-c3ccccc3C)n(CC3CC(c4cccc([N+](=O)[O-])c4)=NO3)n2)cc1 (centres undefined),inactive
13,CCCC(=O)N(CCN1CCOCC1)c1nc2ccc(OCC)cc2s1,inactive
14,O=C(COC(=O)CNC(=O)C1CCCCC1)Nc1cccc(F)c1,inactive
15,COc1cccc(NC(=O)CN(C)C(=O)c2cc(C3CC3)nn2-c2ccccc2)c1,inactive
16,O=c1c2ccccc2nc2n1C(CSc1ccc(Cl)cc1)CN2 (centres undefined),inactive
17,COc1ccc(/C=N/NC(=O)c2ccc3c(c2)OCCO3)c(OC)c1,inactive
18,C=CCc1c(C)nc2cc(-c3ccccc3)[nH]n2c1=O,1.78 µM (active)
19,COc1cccc(/C=C2\C=C(c3ccc(C)cc3)OC2=O)c1OC(C)=O,inactive
20,Nc1[nH][nH]c(=O)c1N=Nc1ccc2c(c1)OCO2,2.82 µM (active)
21,Cc1ccc(S(=O)(=O)N(C)C)cc1NC(=O)CN1c2cccc3cccc(c23)S1(=O)=O,inactive
22,CCc1ccc2oc(-c3ccc(N)cc3)nc2c1,0.708 µM (active)

row,Structure (SMILES),Potency
1,CC(=O)c1c(C)[nH]c(C(=O)COc2ccc3c(C)cc(=O)oc3c2)c1C,inactive
2,O=C(Nc1ccccc1N1CCN(C(=O)c2ccccc2)CC1)c1ccc2c(c1)OCO2,inactive
3,CN(CC(=O)NCc1ccc2c(c1)OCO2)CC(=O)Nc1ccc(F)c(F)c1F,inactive
4,O=S(=O)(c1ccccc1)N(Cc1cccc(F)c1)c1ccccc1,inactive
5,COc1ccc(C[C@H](C(=O)O)N2C(=O)c3ccc(C(=O)O)cc3C2=O)cc1,inactive
6,COCCn1c(C)cc(C2=NNC(=Nc3ccc(F)cc3)SC2)c1C,2.51 µM (active)
7,O=C(Nc1ccc2c(c1)OCO2)c1ccc(N2C(=O)c3ccccc3C2=O)cc1,inactive
8,COc1ccc(NC(=O)CC2COc3ccccc3O2)c(OC)c1 (centres undefined),inactive
9,CCC(=O)N1CCCc2ccccc21,inactive
10,Cc1cccc(C(=O)NCC(=O)OCC(=O)N(C)CC(=O)Nc2ccccc2Cl)c1,inactive
11,CC1(NC(=O)CCS(=O)(=O)c2ccc(Cl)cc2)CCS(=O)(=O)C1 (centres undefined),inactive
12,Nc1nonc1C(=O)NCCc1ccccc1,inactive
13,CCOC(=O)N1CCN(C(=O)COC(=O)c2cccc(S(C)(=O)=O)c2)CC1,inactive
14,Nc1ncnc2c1c(I)cn2[C@@H]1C[C@H](N)[C@@H](O)[C@H]1O,inactive
15,O=C(O)c1ccccc1N=N/C(=N/Nc1cc(S(=O)(=O)O)ccc1O)c1ccccc1,inactive
16,O=C(Nc1nnc(SCc2ccc(Cl)cc2Cl)s1)C1COc2ccccc2O1 (centres undefined),inactive
17,Cc1ccc(-c2cn3cc([N+](=O)[O-])ccc3n2)cc1,0.501 µM (active)
18,CCc1noc(C)c1C(=O)N1CCN(S(=O)(=O)c2cccc(C(F)(F)F)c2)CC1,inactive
19,CC(C)C[C@H](NC(=O)[C@H](O)[C@H](N)Cc1ccccc1)C(=O)O,inactive
20,CCOC(=O)C1CCCN(C(=O)c2ccc(C)c(S(=O)(=O)N3CCCCC3)c2)C1 (centres undefined),inactive
21,O=C(CN1CCCSc2ccccc21)N1CCN(S(=O)(=O)c2ccccc2)CC1,inactive
22,Cc1ccc(Nc2nnc(SCC(=O)c3cc4ccccc4o3)s2)cc1C,inactive

row,Structure (SMILES),Potency
1,CN(CC(=O)NCC(c1ccccc1)N1CCCC1)S(=O)(=O)c1ccc(Cl)cc1 (centres undefined),inactive
2,O=C(Nc1ccc2c(c1)OCO2)C1CC(c2c(F)cccc2Cl)=NO1 (centres undefined),3.98 µM (active)
3,CCSc1nnc(NC(=O)c2ccc(C)cc2)s1,1.12 µM (active)
4,CCCn1c(N)c(C(=O)CSc2nnc3n2CCCCC3)c(=O)[nH]c1=O,inactive
5,Cc1cc(C)c(CN2CCN(C(=O)Cn3ccc(NC(=O)OCc4ccccc4)nc3=O)CC2)c(C)c1,inactive
6,C/C(CC(=O)Nc1cccc(F)c1)=N\NC(=O)C(=O)NC1CCCCC1,inactive
7,CCN(CC)c1ccc(NC(=O)CN2C(=O)NC3(CCc4ccccc43)C2=O)cc1 (centres undefined),inactive
8,Cn1c(N)c(C(=O)COC(=O)COc2ccc(Cl)cc2)c(=O)n(C)c1=O,inactive
9,COCCn1c(=NC(=O)c2ccccc2[N+](=O)[O-])sc2cc(S(C)(=O)=O)ccc21,inactive
10,CCNc1nc(NCC)nc(N/N=C/c2ccc(O)c(OC)c2)n1,inactive
11,CC[C@@H]1Cc2cc(O)ccc2C2=C1c1ccc(O)cc1C[C@H]2CC,inactive
12,O=C(CCNC(=O)c1ccccc1Cl)NCc1ccco1,inactive
13,NC(=O)C1CCN(C(=O)c2ccc(F)c(S(=O)(=O)N3CCOCC3)c2)CC1,inactive
14,Cc1cccc(NC(=O)/C=C/c2ccc3c(c2)OCO3)n1,1.41 µM (active)
15,Cc1ccc(SCC(=O)c2cc(C)c(OC(=S)N(C)C)c(C)c2)cc1,2.51 µM (active)
16,CCOC(=O)c1c(C)[nH]c(C2=NNC(=NC(C)COC)SC2)c1C (centres undefined),1.58 µM (active)
17,CC(=O)Nc1ccc(C(=O)Nc2nc(-c3cc(C)n(Cc4ccccc4)c3C)cs2)cc1,inactive
18,O=C(COc1ccccc1Cl)N1N=C(c2cccs2)CC1c1ccco1 (centres undefined),inactive
19,Cc1ccc(Nc2nc(N3CCOCC3)nc(N3CCOCC3)n2)cc1Cl,inactive
20,CN(c1ccccc1)S(=O)(=O)c1cccc(NC(=O)Cc2ccc(Cl)cc2)c1,inactive
21,CC(=O)Nc1ccc(NC(=O)C(NS(=O)(=O)c2ccc3c(c2)OCCO3)C(C)C)cc1 (centres undefined),inactive
22,COc1ccccc1C(=O)NC(CCSC)C(=O)N1CCN(C(C)=O)CC1 (centres undefined),inactive

row,Structure (SMILES),Potency
1,CC(=O)Nc1ccc(/C=N/NC(=O)c2cccs2)cc1,2.51 µM (active)
2,COc1ccc(Cl)cc1NC(=O)CN(C)CC(=O)Nc1ccc2c(c1)OCO2,inactive
3,O=C(NCCc1ccc(F)cc1)c1ccc2nccnc2c1,1.78 µM (active)
4,O=C(Nc1ccccc1)c1ccc(NC(=O)c2cccs2)cc1,inactive
5,CCCCOC(=O)Nc1nnc(CC(=O)NCc2ccccc2)s1,inactive
6,CCOc1ncccc1C(=O)Nc1ccc(S(=O)(=O)Nc2nc(C)cc(C)n2)cc1,inactive
7,CC(=O)Cn1cnc2c(cnn2-c2ccccc2)c1=O,inactive
8,Cc1ccccc1-n1c(C)cc(/C=C2\NC(=O)NC2=O)c1C,3.55 µM (active)
9,CC(=O)Nc1cccc(Nc2nc(-c3cccs3)nc3ccccc23)c1,inactive
10,CC(OC(=O)c1cc2ccccc2o1)C(=O)Nc1ccc(N2CCOCC2)cc1 (centres undefined),inactive
11,CC(C)CC(=O)N/C(N)=N/c1nc2ccccc2s1,0.501 µM (active)
12,CCn1nc(C(=O)NNC(=O)C2CSC3(C)CCC(=O)N23)c2ccccc2c1=O (centres undefined),inactive
13,O=C(c1cnn2ccccc12)N1CCc2ccccc21,3.16 µM (active)
14,Cc1nc2sc(C(=O)c3ccccc3)c(N)c2c2c1CCCC2,inactive
15,c1csc(-c2cn3c(n2)SCC3)c1,inactive
16,CC1CCCC(NC(=O)c2cc(S(=O)(=O)N3CCCCC3)ccc2Cl)C1C (centres undefined),inactive
17,O=C(NCCN1CCOCC1)c1cccc(S(=O)(=O)Nc2ccc(F)cc2)c1,inactive
18,O=C(Nc1cc(C(F)(F)F)ccc1Cl)c1cc2nc3c(c(C(F)(F)F)n2n1)CCCC3,3.16 µM (active)
19,CCNc1nc(-c2cc3ccccc3o2)cs1,2.82 µM (active)
20,CCn1c2ccc(F)cc2c2nnc(SCCN3CCOCC3)nc21,inactive
21,O=S(=O)(c1cccc(S(=O)(=O)N2CCC(n3nnc4ccccc43)CC2)c1)N1CCCCC1,inactive
22,CCCCc1ccc(NC(=S)NCCCN2CCOCC2)cc1,inactive

row,Structure (SMILES),Potency
1,COc1ccc(S(=O)(=O)N2CCOCC2)cc1NC(=O)CC1CC2CCC1C2 (centres undefined),inactive
2,CC1(C(=O)OCC(=O)Nc2ncc(Cl)cc2Cl)CC1(Cl)Cl (centres undefined),inactive
3,C[C@@H]1NC(=O)[C@@]2(C)[C@@H](c3ccccc3)[C@H]3COc4ccccc4[C@@H]3N2C1=O,inactive
4,Cc1nn(C)cc1/C=N/NC(=O)c1sc2ccccc2c1Cl,inactive
5,COc1ccccc1CC(=O)Nc1ccc([N+](=O)[O-])cc1OC,inactive
6,O=C(NCCCN1CCOCC1)c1cc(-c2cccc(O)c2)on1,inactive
7,Cc1nnc2n1N=C(c1ccccc1)CS2,inactive
8,COc1ccc(NC(=O)C2COc3ccccc3O2)cc1 (centres undefined),2.82 µM (active)
9,Cc1ccc(CSc2ccc(S(=O)(=O)N3CCCCC3)cn2)cc1,inactive
10,CCN(CC(=O)Nc1ccc(NC(C)=O)cc1)C(=O)CSC(=S)N1CCCC1,inactive
11,O=C(CCNC(=O)c1ccccc1)Nc1nc2ccccc2s1,inactive
12,CC(OC(=O)CN1C(=O)c2ccccc2C1=O)C(=O)c1ccccc1 (centres undefined),inactive
13,C=CCSc1nnc(NC(=O)c2ccc(NC(C)=O)cc2)s1,inactive
14,CCc1ccc(C(=O)N2CCN(S(=O)(=O)c3sc(C(=O)O)c(C)c3C(=O)O)CC2)cc1,inactive
15,O=C(Nc1ccc(NC(=O)c2ccco2)c(Cl)c1)c1cccc([N+](=O)[O-])c1,inactive
16,S=C(NNC(=S)NC1CC2C=CC1C2)NC1CC2C=CC1C2 (centres undefined),inactive
17,O=C(NCCc1ccc(F)cc1)c1ccc(S(=O)(=O)N2CCCCC2)cc1,inactive
18,Cc1ccc2nc(-c3ccc(Br)cc3)cn2c1,0.398 µM (active)
19,O=C(CSc1n[nH]c(-c2cccs2)n1)N1CCCCC1,inactive
20,COc1ccc(NC(=O)Nc2ccc3nsnc3c2)cc1,1.78 µM (active)
21,Cc1ccc(NC(=O)NC(=O)c2ccccc2)cc1F,0.562 µM (active)
